PKM2 inhibitor – PKM2 (human) enzyme inhibition. P14618. purified PKM2, ATP generation, Kinase-Glo luminescence. Potency, µM (highest dose often 57.5 µM), usual class: inhibitors. hit rate 0.058% among 260,000. AID 1634; also: nearly all actives have a fitted effect of over 60% in size
Target sequence (P14618 whole entry, looked up): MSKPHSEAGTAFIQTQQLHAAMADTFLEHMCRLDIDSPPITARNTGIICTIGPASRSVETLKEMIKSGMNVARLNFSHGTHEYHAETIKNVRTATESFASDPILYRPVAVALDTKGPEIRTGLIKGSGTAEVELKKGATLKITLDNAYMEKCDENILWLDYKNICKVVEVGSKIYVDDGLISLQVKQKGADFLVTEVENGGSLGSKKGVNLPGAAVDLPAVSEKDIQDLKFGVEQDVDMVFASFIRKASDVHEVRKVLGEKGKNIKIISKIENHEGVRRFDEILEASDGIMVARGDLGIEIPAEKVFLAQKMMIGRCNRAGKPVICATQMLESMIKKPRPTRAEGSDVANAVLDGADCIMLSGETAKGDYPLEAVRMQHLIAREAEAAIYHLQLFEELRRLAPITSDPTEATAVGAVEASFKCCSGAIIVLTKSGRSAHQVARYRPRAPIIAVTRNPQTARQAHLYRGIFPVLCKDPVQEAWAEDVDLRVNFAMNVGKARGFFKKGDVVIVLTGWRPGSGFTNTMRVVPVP
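Enzyme run at intermediate activity with final 0.1 mM ADP, 0.5 mM PEP (50 mM imidazole pH7.2, 50 mM KCl, 7 mM MgCl2), incubated 1 h at r.t. ATP formed read by Kinase-Glo luminescence, normalized to no-enzyme (full inhibition) and uninhibited wells.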
PKM2 inh dose – PKM2 (human) inhibition, concentration-response confirmation | shares compounds with PKM2 inhibitor | purified hPK-M2, Kinase-Glo ATP luminescence, 1 h | Potency, µM (highest dose often 57.5 µM), hits mostly inhibitors | hit rate 50% among 55
PKM2 FLuc cs – blocks firefly luciferase, flagging PKM2 inhibitor artifacts | shares compounds with PKM2 inhibitor | Kinase-Glo firefly luciferase, luminescence, 8 min | Potency, µM (doses to about 57.5 µM), actives largely listed as inhibitors | hit rate 30% among 55
PKM2 LDH couple – PKM2 (human) inhibition, NADH coupled readout; shares compounds with PKM2 inhibitor; purified hPK-M2, LDH-coupled NADH fluorescence kinetic; Potency, µM (titrated, usually from 57.5 µM), most hits filed as inhibitors; 55 tested, under 10 active
Hits are given with their value; - = inactive; ? = inconclusive. The entries come from a sample that favours hits as a whole. Calls follow the shape of the dose curve; as a rule, active = well fitted curve in the direction sought with a large enough effect; inconclusive = small, poorly fitted or top-dose-only effect, or another doubt; inactive = no such curve, though single readings can be large; an effect the other way counts as inactive or inconclusive.

SMILES	PKM2 inhibitor	others
CCN(CC)c1ccc(/C=C2\SC(=O)N(C(C)C)C2=O)o1	-
O=S(=O)(c1ccccc1)C1(C2CC(c3ccccc3)=NO2)CC(O)C1 (stereo not drawn)	-
CN(Cc1ccccc1)S(=O)(=O)c1ccc(Cl)c(C(=O)NCCc2ccccn2)c1	-
COC(=O)[C@@]1(Cc2ccc(F)cc2)[C@H]2c3cc(C(=O)N4CCCC4)n(Cc4ccc(C)o4)c3C[C@H]2CN1C(=O)c1ccccc1	-
CC(=O)N1N=C(c2ccc(C)cc2)CC1c1ccc2c(c1)OCO2 (stereo not drawn)	-
COc1ccc(C(=O)Nc2cccc(OC)c2)cc1	?	PKM2 inh dose=?;PKM2 FLuc cs=?;PKM2 LDH couple=-
O=C(c1ccco1)N(CCO)Cc1cc2cc3c(cc2[nH]c1=O)OCO3	-
CC(/C=N/NC(=O)CSc1nnc(SCc2ccccc2)s1)=C\c1ccco1	-
Cc1nc2cc(-c3ccccc3)sc2c(=O)n1N	3.5µM	PKM2 inh dose=3.7µM;PKM2 FLuc cs=2.6µM;PKM2 LDH couple=-
CCOC(=O)/C(=C/c1cn(C)c2ccccc12)NC(=O)c1ccccc1	-
O=C(NCCc1ccccc1)c1c(O)c2ccccc2[nH]c1=O	-
O=c1c2ccccc2sn1-c1cc(S(=O)(=O)N2CCOCC2)ccc1N1CCCC1	3.5µM	PKM2 inh dose=6.5µM;PKM2 FLuc cs=-;PKM2 LDH couple=?
Cc1cc(NC(=O)c2ccccc2)ncc1NC(=O)c1ccco1	?	PKM2 inh dose=16µM;PKM2 FLuc cs=?;PKM2 LDH couple=-
S=C(NCCc1ccccc1)Nc1cnc2ccccc2c1	-
O=C(O)C[C@@H]1C(=O)O[C@@H]2C(COC(=O)c3cc(O)c(O)c(O)c3)O[C@@H](OC(=O)c3cc(O)c(O)c(O)c3)[C@@H](OC(=O)c3cc(O)c(O)c4c3[C@H]1[C@H](O)C(=O)O4)[C@H]2OC(=O)c1cc(O)c(O)c(O)c1 (stereo partly drawn)	-
COc1cc(F)ccc1S(=O)(=O)n1c(C)nc2ccccc21	-
O=C1C2C3C=CC(CO)(O3)C2C(=O)N1c1ccccc1-c1ccccc1 (stereo not drawn)	-
Cc1ccc(NS(=O)(=O)c2ccc3[nH]c(=O)sc3c2)cc1	-
O=C(Nc1nc2ccccc2n1CCOc1ccccc1)c1ccco1	-
Cc1nc(N/N=C/c2ccccn2)sc1C	7.9µM	PKM2 inh dose=9.2µM;PKM2 FLuc cs=5.2µM;PKM2 LDH couple=-
COc1ccc(CCNc2ccc(C(CC(N)=O)NC(=O)Cc3ccc(Br)cc3)cc2[N+](=O)[O-])cc1 (stereo not drawn)	-
O=C(COc1ccc(Cl)cc1Cl)NC(=S)Nc1ccc(CN2CCOCC2)cc1	-
COc1ccccc1NS(=O)(=O)c1c(C)nc2sccn2c1=O	-
COc1cc(C(=O)NCC(=O)OCc2cc(=O)oc3c(C)c(C)ccc23)cc(OC)c1OC	-
Cc1ccc(CNC(=O)[C@@H]2C[C@H]2[C@@H](NP(=O)(c2ccccc2)c2ccccc2)c2ccccc2)o1	-
SMILES	PKM2 inhibitor	others
COc1cccc(CNc2nc3ccccc3n2C)c1O	-
C/C(=N\NC(=O)c1cccc(N/N=C(\C)c2cc(O)ccc2O)c1)c1cc(O)ccc1O	-
COCCCNC(=S)N/N=C/c1ccc(O)cc1	-
O=C(O)c1ccc(NC(=S)NC(=O)c2ccc(-c3ccccc3)cc2)cc1	-
O=C(NC(=O)c1ccccc1)Nc1ccccn1	5µM	PKM2 inh dose=12µM;PKM2 FLuc cs=5.2µM;PKM2 LDH couple=-
Cc1ccnc(NC(=O)c2ccc3c(c2)OCO3)c1	13µM	PKM2 inh dose=16µM;PKM2 FLuc cs=13µM;PKM2 LDH couple=-
O=C(CN1CCN(c2ccc(O)cc2)CC1)Nc1ccc2c(c1)OCCO2	-
O=C(c1ccc(S(=O)(=O)c2ccccc2Cl)c([N+](=O)[O-])c1)N1CCN(Cc2ccccc2)CC1	-
COc1ccc(C(=O)N=c2nc3ccccn3s2)cc1	7.9µM	PKM2 inh dose=13µM;PKM2 FLuc cs=5.2µM;PKM2 LDH couple=-
COc1cc(/C=N/NC(=O)c2cccs2)ccc1O	-
CCOc1ccc(NC(=O)Nc2ccccc2C(N)=O)cc1	4µM	PKM2 inh dose=9.2µM;PKM2 FLuc cs=6.5µM;PKM2 LDH couple=-
COc1cccc(S(=O)(=O)N2CCN(C(=O)c3ccco3)CC2)c1	-
CC1(C)NC(=O)N(CC(=O)Nc2cc(S(=O)(=O)N3CCOCC3)ccc2N2CCOCC2)C1=O	-
Cc1cc2ncc(S(=O)(=O)c3ccccc3)c(N)n2n1	-
COc1cccc(-n2nnc3c(=O)n(CC(=O)Nc4cc(C)on4)cnc32)c1	-
Cc1ccc(-n2cc(S(=O)(=O)c3ccc(C)cc3)[nH]c2=O)cc1	-
CC(=O)N1CC=CC1(CC(C)C)C(=O)NCc1ccc(C)o1 (stereo not drawn)	-
Cc1ccnc(NS(=O)(=O)c2ccc3c(c2)CCO3)c1	-
Cc1cc(N=Cc2c(O)ccc3cc(Br)ccc23)no1	-
Cc1cc(C)c(C#N)c(SCC(=O)Nc2nonc2N)n1	-
N/C(=N\OC(=O)CCCN1C(=O)c2ccccc2C1=O)c1ccccn1	-
O=[N+]([O-])c1ccc(N2CCN(S(=O)(=O)c3ccccc3)CC2)cc1NCc1ccco1	-
Cc1c(C)c2cc(Cl)c(OCc3nn[nH]n3)cc2oc1=O	-
Cn1c(N=Nc2ccccc2)nc2ccccc21	5.6µM	PKM2 inh dose=13µM;PKM2 FLuc cs=5.2µM;PKM2 LDH couple=-
CNc1ccccc1-c1nc2ccccc2n(C)c1=O	-
O=S(=O)(c1ccc(F)cc1)N1CCN(CC2CC3C=CC2C3)CC1 (stereo not drawn)	-
Cc1nnc(SCc2ccccc2CSc2nnc(C)s2)s1	-
Cc1cc(C)cc(NC(=O)Nc2ccc(N3CCCCC3)cc2)c1	-
CC(=O)Nc1sc(N/N=C\c2ccccc2F)nc1-c1cccs1	-
